Unmarked numbers belong to inactive results. No rule for the calls is given here.
B1: design_616_e8336982-fa4d-4d7c-b06f-9007953e1994_543_dldesign_0_cycle1_af2pred (protein)
chain: MEEAIAELNKAFAALNAAARTTDAATAQENAKKAIEYAKAAAKAAGEAMAPAAKGIIEQAKEVAAAKAALAA
B2: design_616_e8336982-fa4d-4d7c-b06f-9007953e1994_1846_dldesign_0_cycle1_af2pred (protein)
chain: AQAEKEAAAAKAKRLLDQLKEFGALAVTAAAASAQQGQAYLAMARQLAANAKEEAKKTGEEGKELAAQAEATLAAAEAGVAAALAAA
B3: design_616_e8336982-fa4d-4d7c-b06f-9007953e1994_576_dldesign_0_cycle1_af2pred (protein)
chain: SPALELTKRVAEAMAAQARRAAEEDPALGRAQFENALQIAKQFNPEQGALFRAILEATRAEVEAALAAAA
B4: design_616_e8336982-fa4d-4d7c-b06f-9007953e1994_719_dldesign_0_cycle1_af2pred (protein)
chain: PTPVEVAEAAAQATIKTAKRQVEEAKRLLKEGKAEEALRLAESAIQNAEIAKDLAENNPEKKEELKKQAEEVKKEAEEVKEEAEKKL
B5: design_616_e8336982-fa4d-4d7c-b06f-9007953e1994_1901_dldesign_0_cycle1_af2pred (protein)
chain: AAAARAAAAALAAEAIAAAAAAVAADPAAAAIIHAQAERARGGDAATAVRAAQAAGVLAAVLAGDEALAAAVTRRAAALLAA
B6: design_616_e8336982-fa4d-4d7c-b06f-9007953e1994_1845_dldesign_0_cycle1_af2pred (protein)
chain: MEEEERKKKREKAEELLAKAKEHIEAAAKQGALGDGLKFATEVVREATELDPELGEEVAKRVQQLLAEQSRQAIA
B7: design_616_e8336982-fa4d-4d7c-b06f-9007953e1994_528_dldesign_0_cycle1_af2pred (protein)
chain: SLLEAALAELRARFEAAKTATPAEAAALVRAAQGTLLTAAAQAGAPLEAMAAVSRVLGAAAETAATAPPEERAAALDAALAEVAALLA
B8: design_616_e8336982-fa4d-4d7c-b06f-9007953e1994_1780_dldesign_0_cycle1_af2pred (protein)
chain: MASLAQGVINMVRSLAELAIKASPEEAAKLAAEAADIAIAGGEQFGAETAEEAAKILEEAAKAKPEVAPYAERVKKKLKEL
B9: design_616_e8336982-fa4d-4d7c-b06f-9007953e1994_767_dldesign_0_cycle1_af2pred (protein)
chain: AAAREAAVEAAKKQLEELKKKAEELLAYLKANPAASPEEKQKVLEESTKIISQASELAEAYPEVAEQAREAMSAAAKAAILAQKLL
B10: design_616_e8336982-fa4d-4d7c-b06f-9007953e1994_1283_dldesign_0_cycle1_af2pred (protein)
chain: AAAAAAAAAARAALRAELLALAEEGAKKVLAGEISLGEAVKAIMEAGAADPEAANEAAAYLIRTVMQATQAA
B11: design_616_e8336982-fa4d-4d7c-b06f-9007953e1994_1282_dldesign_0_cycle1_af2pred (protein)
chain: AAALEVTRRTIFAMADHAYKSENLETAKAIMKTLGQIAVAAGEEVLKEAREYIEKLAKESTEEKAKALLEGFEEGVAEAKA
B12: design_616_e8336982-fa4d-4d7c-b06f-9007953e1994_1297_dldesign_0_cycle1_af2pred (protein)
chain: DPTAEAAARSAEARALRERGAAAGPEAAAVAEAAALAAQRANYYYLISYGDPSAAEAAAKAAEAEAEARELRAELEKLLAEAE
B13: design_616_e8336982-fa4d-4d7c-b06f-9007953e1994_1398_dldesign_0_cycle1_af2pred (protein)
chain: PREEVERLEREVREARKRAEAATTVEQAGEAALEALEAEARARRLAEELRARGGDEELAERAERVAEEARAVFLFAAGKAIELAKA
B14: design_616_e8336982-fa4d-4d7c-b06f-9007953e1994_1848_dldesign_0_cycle1_af2pred (protein)
chain: GMAEKEKEYEEKLKEYKAKAKEAAKLTVEDPEAGAKKFKEIIEKAAKDFPERAKEIEEELLKVYREALAAAARAAIAAARA
B15: design_616_e8336982-fa4d-4d7c-b06f-9007953e1994_1581_dldesign_0_cycle1_af2pred (protein)
chain: EEARREELARKAEEKAEEIAKRLAKEGKSVEEIVEEAERYAKELLRPESEEVREEAAGRAANAAVRAYAKVSLELSA
B16: design_616_e8336982-fa4d-4d7c-b06f-9007953e1994_1719_dldesign_0_cycle1_af2pred (protein)
chain: AEAAGKAAAAAIELSREMLRIAREAGNEEVIAIAQRATAAFNQAMLDKKAGIERLKEVAKEAEELPEGKPVAELVKKAIKAFEA
B17: design_616_e8336982-fa4d-4d7c-b06f-9007953e1994_396_dldesign_0_cycle1_af2pred (protein)
chain: GMAELLAELREAEARTTALELMFQAGKNIHPGVAAQGLEAARRLRELAERVADAISPEERARYLAAAERTEELAA
B18: design_616_e8336982-fa4d-4d7c-b06f-9007953e1994_606_dldesign_0_cycle1_af2pred (protein)
chain: SPLAQAQADLLRRTLAALRRSVERAEELAREDPEAGAARLRALAQSAEVVLEAARGLAAQDPALGAETVAAAREVLERAREAEERAR
B19: design_616_e8336982-fa4d-4d7c-b06f-9007953e1994_1040_dldesign_0_cycle1_af2pred (protein)
chain: MEEVLREVERQAESVEKLAQAVIDLAQNDPEAQAKAKELAEKAREARERALEEPETAEEQLKRLQELFEEARRLAAETSRRAIAAA
B20: design_616_e8336982-fa4d-4d7c-b06f-9007953e1994_1400_dldesign_0_cycle1_af2pred (protein)
chain: AAAAVAIADKTIAALARQARRLAEEAIRDPDPERARRLVESAEELVRVAEDIAEAMGASPEAKEAVRRAREEVERAREVVER
B21: design_616_e8336982-fa4d-4d7c-b06f-9007953e1994_392_dldesign_0_cycle1_af2pred (protein)
chain: AEAYQKALATAEKLLAQGQAGLADPSNAEALEKGAQGYFLLAALYPEKREEYVAKGEALYKKAEEARAAQAA
B22: design_616_e8336982-fa4d-4d7c-b06f-9007953e1994_1084_dldesign_0_cycle1_af2pred (protein)
chain: MTVDERLWETTEKLVELIEQVAASAPAFPKEGAIRTIKGLAANAKLAAEAALKAGASPEVTKAAAEKVEKAAKAALAKVE
B23: design_616_e8336982-fa4d-4d7c-b06f-9007953e1994_1403_dldesign_0_cycle1_af2pred (protein)
chain: GAARAAELQGKADYLLAKSYADAALKSPDPEKAAELLKKAKEYAERALEDPVGAPYGEKALKYIEEVEKAL
B24: design_616_e8336982-fa4d-4d7c-b06f-9007953e1994_1205_dldesign_0_cycle1_af2pred (protein)
chain: DQAQAKAVAIKTVEGMLKKMKQLKEEAEKNAADPSIAIPKAEAIKQLAEVSMAILKAAGLDQETIDKYEKEAKALKEAAEKAAKKAKE
B25: design_616_e8336982-fa4d-4d7c-b06f-9007953e1994_1415_dldesign_0_cycle1_af2pred (protein)
chain: AAAALAAAVAAAKEIAADLSPEDQAIVVTAAVLAVTGAGLGQAIELARAHPAISAAIMGAAARAQAAVLAAA
B26: design_616_e8336982-fa4d-4d7c-b06f-9007953e1994_1227_dldesign_0_cycle1_af2pred (protein)
chain: SSGAQLVTTAGAVILAQVPPAAHPYVEAATAAGVAEGVEAFLSGLQEARKALSPEDAAVLLAATTAGLAAGAKAVIA
B27: design_616_e8336982-fa4d-4d7c-b06f-9007953e1994_824_dldesign_0_cycle1_af2pred (protein)
chain: DDLERGRELAEEVARVIREGTPEEAKRAIEEAAERLAELSAGAALLAGSLMVREAAKVPGGEELTAHIRAELLRVLRAKIAAA
B28: design_616_e8336982-fa4d-4d7c-b06f-9007953e1994_502_dldesign_0_cycle1_af2pred (protein)
chain: MTPEQLAAMERSVARIAEAGARAPTEEEFESAMTAALALAESFGRKAGAPELATARAREIVAKYRARRLA
B29: design_616_e8336982-fa4d-4d7c-b06f-9007953e1994_1969_dldesign_0_cycle1_af2pred (protein)
chain: GEEEKEKKKERFEEILKKAIEGKATKEEIEQAALDGVAYDGGEAVLALLKAYAEAKDPEVRKYLAQALALAARLTAAKLRA
B30: design_616_e8336982-fa4d-4d7c-b06f-9007953e1994_1055_dldesign_0_cycle1_af2pred (protein)
chain: GAAEEARKKAEEALKKIEELKEKAKADPANAGAYALEAVKTAAEASRALREADPALEEEIDRLRQAAAEAIRAALATQTA
B31: design_616_e8336982-fa4d-4d7c-b06f-9007953e1994_1142_dldesign_0_cycle1_af2pred (protein)
chain: SAKAEAAKKEYEKAKKAAEEAKKVAKAAGDEAGAAAAKALEKSAENALRNGNLEMVKQVKEIAEAEKEIAEKKLK
B32: design_616_e8336982-fa4d-4d7c-b06f-9007953e1994_1745_dldesign_0_cycle1_af2pred (protein)
chain: APLEAVAKEAAEIAAKELPEASLEDALLVAEALLNPEKAKEYFAEVKKRLSPEDAARLFQTVGKAFSQLSLKLQAALAA
B33: design_616_e8336982-fa4d-4d7c-b06f-9007953e1994_787_dldesign_0_cycle1_af2pred (protein)
chain: VAAAISAATSTAVELLRAAAGATPEQRAEAHALAAEVNRAAVAAAADPSALPATRAELERARARLEAVRAALA
B34: design_616_e8336982-fa4d-4d7c-b06f-9007953e1994_1883_dldesign_0_cycle1_af2pred (protein)
chain: NAEVAKLLGQIIDELQAAQAAAAAGDLKAAAKEAQKAAEAAGKIGDPEKGKELAAGAKADPSKAVEYARQALSIASAAAIKIAA
B35: design_616_e8336982-fa4d-4d7c-b06f-9007953e1994_1495_dldesign_0_cycle1_af2pred (protein)
chain: SEAELAKKFEEGLKKVEEAKKYAKKVEAKDPEKGKKLKELAGEAANAVLRGYAIPEKAEEEWAKVEKIYEEAKKIAA
B36: design_616_e8336982-fa4d-4d7c-b06f-9007953e1994_756_dldesign_0_cycle1_af2pred (protein)
chain: SQAALDAAYNSAKAFAESAKRAAEKGDVQAAEAAYKSAKLAAESAKVIGAAAGEEAKKVAEKAEKIAEEAKKLVEKLKKEA
B37: design_616_e8336982-fa4d-4d7c-b06f-9007953e1994_632_dldesign_0_cycle1_af2pred (protein)
chain: AAADTEKFKKATEHALKAVELAKEGKLEEAEKEAKKAEEEAKKIKDPVTKAGALALAKAARQVIESKAKE
B38: design_616_e8336982-fa4d-4d7c-b06f-9007953e1994_692_dldesign_0_cycle1_af2pred (protein)
chain: MSEAERLAARGLALARHAALLVGLAVGPEEARRLYAAVAAAAADPAALIEVTTEVLELAKEKAALVPQALTTAREALELLTRARELA

Target: CD276, Q5ZPR3
Sequence (Q5ZPR3 whole entry): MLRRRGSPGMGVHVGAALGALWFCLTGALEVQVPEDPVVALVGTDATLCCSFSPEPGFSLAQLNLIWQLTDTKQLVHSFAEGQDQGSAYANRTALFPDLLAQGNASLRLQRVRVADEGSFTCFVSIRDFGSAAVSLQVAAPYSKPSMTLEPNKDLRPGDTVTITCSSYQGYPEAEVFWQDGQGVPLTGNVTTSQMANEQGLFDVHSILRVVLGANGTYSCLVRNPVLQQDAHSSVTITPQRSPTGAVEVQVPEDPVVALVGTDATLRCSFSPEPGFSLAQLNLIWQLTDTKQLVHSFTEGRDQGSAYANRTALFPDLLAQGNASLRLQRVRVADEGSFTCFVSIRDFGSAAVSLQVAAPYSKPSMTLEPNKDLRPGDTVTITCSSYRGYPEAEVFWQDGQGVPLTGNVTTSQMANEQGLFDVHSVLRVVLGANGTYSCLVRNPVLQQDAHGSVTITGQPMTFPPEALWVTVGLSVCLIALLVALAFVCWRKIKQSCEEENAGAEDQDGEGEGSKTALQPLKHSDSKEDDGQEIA

Binder | binding in a display sort
B1 | not found
B2 | not found
B3 | not found
B4 | not found
B5 | not found
B6 | not found
B7 | not found
B8 | not found
B9 | not found
B10 | not found
B11 | not found
B12 | not found
B13 | not found
B14 | not found
B15 | not found
B16 | not found
B17 | not found
B18 | binds (active)
B19 | not found

Binder | binding in a display sort
B20 | not found
B21 | not found
B22 | not found
B23 | not found
B24 | not found
B25 | not found
B26 | not found
B27 | not found
B28 | not found
B29 | not found
B30 | not found
B31 | not found
B32 | not found
B33 | not found
B34 | not found
B35 | not found
B36 | not found
B37 | not found
B38 | not found

— publication PMC13494018
